In the supplement of paper PMC10849652 one finds log2 fold change data, which are given here for 37 targets.

About 7,900 targets were measured; listed, in parts, are those with a hit and a random draw of the rest. About 0.6% of all pairs of compound and target were hits.

Sequence of UniProt Q6L8Q7 (Q6L8Q7 whole entry, looked up): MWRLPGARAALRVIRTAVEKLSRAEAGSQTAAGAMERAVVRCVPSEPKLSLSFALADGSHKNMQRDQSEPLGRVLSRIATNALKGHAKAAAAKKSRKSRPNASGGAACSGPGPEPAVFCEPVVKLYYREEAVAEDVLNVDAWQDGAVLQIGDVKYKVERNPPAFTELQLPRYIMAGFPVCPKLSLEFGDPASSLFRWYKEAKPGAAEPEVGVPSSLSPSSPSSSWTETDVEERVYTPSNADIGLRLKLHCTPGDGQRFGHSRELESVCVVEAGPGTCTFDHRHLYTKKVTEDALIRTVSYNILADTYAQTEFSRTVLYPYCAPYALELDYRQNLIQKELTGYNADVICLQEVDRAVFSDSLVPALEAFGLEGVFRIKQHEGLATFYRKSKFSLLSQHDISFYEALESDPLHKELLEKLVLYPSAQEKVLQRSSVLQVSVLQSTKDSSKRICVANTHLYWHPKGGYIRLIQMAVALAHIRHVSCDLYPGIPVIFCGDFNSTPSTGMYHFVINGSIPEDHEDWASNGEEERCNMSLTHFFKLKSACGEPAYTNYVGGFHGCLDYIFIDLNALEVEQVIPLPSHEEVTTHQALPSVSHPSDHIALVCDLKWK
Sequence of UniProt O75340 (O75340 whole entry, looked up): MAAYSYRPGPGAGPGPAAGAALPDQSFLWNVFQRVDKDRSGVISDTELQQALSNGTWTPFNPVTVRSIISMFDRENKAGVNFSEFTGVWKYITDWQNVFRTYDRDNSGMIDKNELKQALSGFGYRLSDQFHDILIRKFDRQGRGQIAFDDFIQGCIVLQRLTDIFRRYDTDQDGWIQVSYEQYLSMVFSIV
Sequence of UniProt Q99541 (Q99541 whole entry, looked up): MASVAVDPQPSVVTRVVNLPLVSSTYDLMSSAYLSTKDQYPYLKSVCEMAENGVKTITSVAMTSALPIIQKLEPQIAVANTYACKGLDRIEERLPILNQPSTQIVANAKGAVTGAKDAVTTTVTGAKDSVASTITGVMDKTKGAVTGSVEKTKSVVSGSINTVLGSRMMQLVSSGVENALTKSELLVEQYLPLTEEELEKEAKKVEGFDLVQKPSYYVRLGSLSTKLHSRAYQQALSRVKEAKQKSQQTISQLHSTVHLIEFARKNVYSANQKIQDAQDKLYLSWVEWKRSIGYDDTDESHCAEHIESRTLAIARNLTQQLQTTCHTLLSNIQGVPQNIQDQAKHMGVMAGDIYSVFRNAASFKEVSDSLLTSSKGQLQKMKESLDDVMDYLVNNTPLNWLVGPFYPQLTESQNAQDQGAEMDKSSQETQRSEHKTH
Sequence of UniProt Q9NR12 (Q9NR12 whole entry, looked up): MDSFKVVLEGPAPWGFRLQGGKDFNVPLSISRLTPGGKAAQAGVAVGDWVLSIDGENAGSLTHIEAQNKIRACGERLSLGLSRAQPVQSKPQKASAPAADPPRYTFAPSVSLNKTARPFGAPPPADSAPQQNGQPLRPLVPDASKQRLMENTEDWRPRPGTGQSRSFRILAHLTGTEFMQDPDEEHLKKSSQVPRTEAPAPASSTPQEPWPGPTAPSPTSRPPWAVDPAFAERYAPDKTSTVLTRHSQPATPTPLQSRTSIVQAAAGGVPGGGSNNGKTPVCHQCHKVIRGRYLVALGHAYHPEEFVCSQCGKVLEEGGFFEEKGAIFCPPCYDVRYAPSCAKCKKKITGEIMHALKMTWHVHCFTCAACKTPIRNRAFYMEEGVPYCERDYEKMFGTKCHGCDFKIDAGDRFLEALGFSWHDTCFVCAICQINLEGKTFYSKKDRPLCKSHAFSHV
Sequence of UniProt P62195 (P62195 whole entry, looked up): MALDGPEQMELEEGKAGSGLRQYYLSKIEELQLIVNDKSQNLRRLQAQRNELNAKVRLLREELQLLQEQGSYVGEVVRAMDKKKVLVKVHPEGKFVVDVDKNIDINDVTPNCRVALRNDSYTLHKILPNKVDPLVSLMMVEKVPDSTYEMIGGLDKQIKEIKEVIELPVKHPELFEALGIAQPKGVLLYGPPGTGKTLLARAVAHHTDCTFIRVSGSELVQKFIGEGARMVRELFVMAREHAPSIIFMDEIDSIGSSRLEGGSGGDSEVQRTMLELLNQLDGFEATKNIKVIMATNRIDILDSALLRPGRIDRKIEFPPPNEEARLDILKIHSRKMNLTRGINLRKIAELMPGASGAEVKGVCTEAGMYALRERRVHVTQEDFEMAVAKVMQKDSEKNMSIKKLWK
Sequence of UniProt Q9Y478 (Q9Y478 whole entry, looked up): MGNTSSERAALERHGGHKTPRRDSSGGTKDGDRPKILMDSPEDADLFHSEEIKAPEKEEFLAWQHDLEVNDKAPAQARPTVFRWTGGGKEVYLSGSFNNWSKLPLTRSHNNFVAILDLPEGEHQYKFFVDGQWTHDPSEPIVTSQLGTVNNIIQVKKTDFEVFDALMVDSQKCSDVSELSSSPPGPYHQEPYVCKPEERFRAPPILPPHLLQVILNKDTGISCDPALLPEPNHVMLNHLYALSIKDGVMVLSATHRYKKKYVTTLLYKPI
Sequence of UniProt P43686 (P43686 whole entry, looked up): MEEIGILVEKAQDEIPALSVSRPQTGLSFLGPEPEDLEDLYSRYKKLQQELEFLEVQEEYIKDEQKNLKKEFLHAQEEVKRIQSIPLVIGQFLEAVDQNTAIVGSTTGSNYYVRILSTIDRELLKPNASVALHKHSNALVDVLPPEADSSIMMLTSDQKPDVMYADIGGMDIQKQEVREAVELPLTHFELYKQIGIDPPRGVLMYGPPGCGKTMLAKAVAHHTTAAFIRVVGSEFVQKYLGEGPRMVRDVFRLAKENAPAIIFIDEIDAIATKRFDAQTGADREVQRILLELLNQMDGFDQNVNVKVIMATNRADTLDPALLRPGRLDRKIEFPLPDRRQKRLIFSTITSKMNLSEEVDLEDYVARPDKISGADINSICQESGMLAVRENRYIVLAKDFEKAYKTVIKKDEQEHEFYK
Sequence of UniProt Q99575 (Q99575 whole entry, looked up): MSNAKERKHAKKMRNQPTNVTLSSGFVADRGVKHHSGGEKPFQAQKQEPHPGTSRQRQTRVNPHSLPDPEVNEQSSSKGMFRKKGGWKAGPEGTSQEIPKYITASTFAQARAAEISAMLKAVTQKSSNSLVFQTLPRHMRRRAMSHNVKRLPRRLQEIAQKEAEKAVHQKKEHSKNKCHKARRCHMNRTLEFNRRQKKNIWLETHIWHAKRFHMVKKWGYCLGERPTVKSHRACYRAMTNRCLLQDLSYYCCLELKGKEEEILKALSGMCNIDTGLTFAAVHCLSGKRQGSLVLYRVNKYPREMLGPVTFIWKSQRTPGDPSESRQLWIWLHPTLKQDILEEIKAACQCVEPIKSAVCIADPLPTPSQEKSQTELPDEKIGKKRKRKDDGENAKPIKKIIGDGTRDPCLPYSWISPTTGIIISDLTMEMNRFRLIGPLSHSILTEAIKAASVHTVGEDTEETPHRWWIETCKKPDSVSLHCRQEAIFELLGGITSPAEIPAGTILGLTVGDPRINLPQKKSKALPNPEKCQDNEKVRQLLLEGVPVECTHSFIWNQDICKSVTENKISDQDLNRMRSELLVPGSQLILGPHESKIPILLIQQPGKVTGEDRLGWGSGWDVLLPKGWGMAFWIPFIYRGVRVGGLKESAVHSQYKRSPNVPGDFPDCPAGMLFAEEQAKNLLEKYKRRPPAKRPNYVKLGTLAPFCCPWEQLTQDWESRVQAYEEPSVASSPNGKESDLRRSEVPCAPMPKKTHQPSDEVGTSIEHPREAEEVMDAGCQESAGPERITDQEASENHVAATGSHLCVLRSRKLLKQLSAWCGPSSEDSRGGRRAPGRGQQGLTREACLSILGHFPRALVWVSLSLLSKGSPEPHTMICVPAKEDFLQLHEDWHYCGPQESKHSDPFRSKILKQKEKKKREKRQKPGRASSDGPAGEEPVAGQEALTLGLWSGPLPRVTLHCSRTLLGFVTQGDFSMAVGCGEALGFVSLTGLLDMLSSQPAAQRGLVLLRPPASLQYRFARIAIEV
Sequence of UniProt Q92968 (Q92968 whole entry, looked up): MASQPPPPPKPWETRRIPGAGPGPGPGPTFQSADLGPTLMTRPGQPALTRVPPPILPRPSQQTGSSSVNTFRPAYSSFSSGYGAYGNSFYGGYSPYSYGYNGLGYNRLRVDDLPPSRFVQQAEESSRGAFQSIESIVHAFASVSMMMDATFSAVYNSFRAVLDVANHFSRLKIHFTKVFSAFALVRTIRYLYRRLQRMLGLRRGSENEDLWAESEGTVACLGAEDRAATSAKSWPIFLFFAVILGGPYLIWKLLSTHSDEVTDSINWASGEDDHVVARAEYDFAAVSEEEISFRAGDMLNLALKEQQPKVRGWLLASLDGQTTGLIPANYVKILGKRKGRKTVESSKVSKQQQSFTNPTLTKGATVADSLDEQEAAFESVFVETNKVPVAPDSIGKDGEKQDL
Sequence of UniProt Q05209 (Q05209 whole entry, looked up): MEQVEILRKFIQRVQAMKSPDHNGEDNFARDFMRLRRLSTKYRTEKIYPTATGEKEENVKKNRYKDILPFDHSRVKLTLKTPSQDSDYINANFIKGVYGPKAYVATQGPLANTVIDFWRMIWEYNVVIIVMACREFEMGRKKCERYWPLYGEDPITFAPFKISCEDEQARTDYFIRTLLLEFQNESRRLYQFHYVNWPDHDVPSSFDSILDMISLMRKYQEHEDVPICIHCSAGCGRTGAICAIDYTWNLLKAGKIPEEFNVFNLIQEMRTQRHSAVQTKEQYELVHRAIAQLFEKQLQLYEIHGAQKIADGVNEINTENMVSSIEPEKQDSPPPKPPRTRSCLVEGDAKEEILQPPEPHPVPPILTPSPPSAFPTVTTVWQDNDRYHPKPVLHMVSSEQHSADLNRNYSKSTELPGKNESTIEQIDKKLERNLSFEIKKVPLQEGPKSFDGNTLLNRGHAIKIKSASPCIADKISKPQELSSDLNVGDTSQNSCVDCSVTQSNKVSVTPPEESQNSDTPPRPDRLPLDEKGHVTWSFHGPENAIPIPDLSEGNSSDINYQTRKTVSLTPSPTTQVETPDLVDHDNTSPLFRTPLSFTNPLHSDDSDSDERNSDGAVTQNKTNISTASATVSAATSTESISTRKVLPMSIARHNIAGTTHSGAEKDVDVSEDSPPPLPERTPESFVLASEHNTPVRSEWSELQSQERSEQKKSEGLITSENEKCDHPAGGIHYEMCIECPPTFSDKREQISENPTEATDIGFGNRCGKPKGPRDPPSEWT

Compound in this experiment: CC(C)C[C@@H](C=O)NC(=O)[C@H](CC(C)C)NC(=O)[C@H](CC(C)C)NC(=O)OCc1ccccc1
The experiment in a line: log2 fold change, soluble protein after heating vs DMSO (PISA); higher = thermal stabilisation; K562 cells, 10 uM, 30 min; active = over 0.2 and 3.5 SD of the protein, either way, in both replicates (recomputed). Summed up:
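Soluble protein was quantified by TMTpro 16plex LC-MS/MS after channel sums were equalised. It was obtained as the supernatant after 21,000xg for 90 min from pooled aliquots of K562 cells (2×10^6 cells/mL, 10 μM compound, 30 min) heated for 3 min across 48°C-58°C and extracted in PBS with 0.5% NP-40 at 4°C. Thermal stability values are relative to control samples and come from duplicates. They are given as log2 fold changes.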
As to PSMC2 (UniProt P35998), the log2 fold change was -0.183 (inactive).

With PSMB6 (UniProt P28072), the log2 fold change was 0.4 (active). The result for PRKD2 isoform 3 (UniProt Q9BZL6) reads 0.074 (inactive); that for QKI (UniProt Q96PU8), -0.005 (inactive); that for PKN1 isoform 2 (UniProt Q16512), 0.002 (inactive).

For PRPF38B (UniProt Q5VTL8), the log2 fold change was 0.03 (inactive). The value for PTPN12 (UniProt Q05209) was 0.057 (inactive); that for PDCD6 (UniProt O75340) was 0.018 (inactive). The value for PPOX (UniProt P50336) was -0.008 (inactive).

With POP1 (UniProt Q99575), the log2 fold change is -0.03 (inactive).

For PIKFYVE (UniProt Q9Y2I7), the log2 fold change is 0.063 (inactive). The value for PPP1R35 (UniProt Q8TAP8) was 0.036 (inactive). Take PSMB4 (UniProt P28070): the log2 fold change was -0.043 (inactive).

PLIN2 (UniProt Q99541): the log2 fold change is -0.014 (inactive). The value for PCNT (UniProt O95613) was 0.229 (inactive); that for PSMD13 (UniProt Q9UNM6) was -0.265 (active); that for PEA15 isoform 2 (UniProt Q15121) was -0.046 (inactive). Consider PARG (UniProt Q86W56), for which the log2 fold change is 0.043 (inactive). The value for PDLIM7 (UniProt Q9NR12) was -0.045 (inactive).

On to PEX13 (UniProt Q92968), for which the log2 fold change was 0.036 (inactive). Regarding PRKCD (UniProt Q05655), the log2 fold change was 0.022 (inactive). With PSMC5 (UniProt P62195), the log2 fold change was -0.273 (active).

Consider PCBP1 (UniProt Q15365), for which the log2 fold change is -0.006 (inactive). Regarding POLR3B (UniProt Q9NW08), the log2 fold change was 0.055 (inactive).

Turning to PHKG2 (UniProt P15735), the log2 fold change is 0.017 (inactive). The result for POLR2D (UniProt O15514) reads -0.009 (inactive); that for PRKAB1 (UniProt Q9Y478), -0.041 (inactive); that for PRKAA1 isoform 2 (UniProt Q13131), -0.014 (inactive). For the target PSMC4 (UniProt P43686), the log2 fold change was -0.249 (active). In the case of PRKAR1A (UniProt P10644), the log2 fold change was 0.041 (inactive). Turning to PIK3R1 (UniProt P27986), the log2 fold change is 0.027 (inactive).

PHAX (UniProt Q9H814): the log2 fold change was 0.019 (inactive). On to PIP4P2 (UniProt Q8N4L2), for which the log2 fold change was 0.011 (inactive). The result for PLBD1 (UniProt Q6P4A8) reads -0.015 (inactive). Regarding PSMC1 (UniProt P62191), the log2 fold change is -0.212 (active).

With PDE12 (UniProt Q6L8Q7), the log2 fold change was 0.03 (inactive). The value for PARN (UniProt O95453) was 0.018 (inactive).
